The list is not random: actives were taken first. Their share in the collection is about 11%.
PNC inhibitor: blocks assembly of the perinucleolar compartment; AID 2417; activity change (PNC), negative = inhibition, % at 10 µM; PC3M PTB-GFP, PNC prevalence imaging, 16 h; hits give low values; 140,000 compounds, 3.1% hits;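 active means readout at or below -70, meaning at least 70% loss of cells showing the perinucleolar compartment, a nuclear body marking cancer cells; inconclusive means readout between -30 and a set limit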
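PC3M cells stably expressing PTB-GFP, 750–1000 cells/well, treated 16 h at 37 °C with compound (23 nl of library stock), in duplicate. After paraformaldehyde fixation and Hoechst stain, imaged at 20x; PNC prevalence scored by image analysis.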
HPGD block: blocks human HPGD enzyme activity; P15428; purified HPGD, NADH fluorescence kinetic, PGE2 substrate; Potency, µM, hits mostly inhibitors; 150,000 compounds, 4.3% hits; AID 894
Target sequence (P15428 whole entry, looked up): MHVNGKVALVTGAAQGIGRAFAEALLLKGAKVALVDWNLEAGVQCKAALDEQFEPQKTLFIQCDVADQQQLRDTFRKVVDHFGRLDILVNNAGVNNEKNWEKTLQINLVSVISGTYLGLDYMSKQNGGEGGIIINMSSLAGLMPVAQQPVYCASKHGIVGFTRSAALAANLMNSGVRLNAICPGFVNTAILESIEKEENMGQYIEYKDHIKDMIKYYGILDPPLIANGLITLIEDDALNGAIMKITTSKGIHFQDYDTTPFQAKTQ
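NADH formation kinetics: reaction with 30 uM PGE2 and 1 mM NAD+ (final), 20 nM enzyme, Tris-HCl pH 8 with Tween 20, after 15 min compound preincubation at room temperature. Fluorescence change, last versus first of five reads.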
ALDH1A1 inh: blocks purified human ALDH1A1 activity | P00352 | Purified ALDH1A1, NADH fluorescence, propionaldehyde substrate | Potency, µM (series often up to 75.3 µM), hits mostly inhibitors | 220,000 compounds, 7.3% hits | AID 1030
KDM4E inh: JMJD2E (human) inhibition | B2RXH2 | JMJD2E catalytic domain, FDH-coupled NADH fluorescence (FDH is formaldehyde dehydrogenase) | Potency, µM (titrated, usually from 57.1 µM), hits mostly inhibitors | 230,000 compounds, 1.6% hits; further: nearly all actives have a fitted effect of over 50% in size
Target sequence (B2RXH2 1-337 limits assumed): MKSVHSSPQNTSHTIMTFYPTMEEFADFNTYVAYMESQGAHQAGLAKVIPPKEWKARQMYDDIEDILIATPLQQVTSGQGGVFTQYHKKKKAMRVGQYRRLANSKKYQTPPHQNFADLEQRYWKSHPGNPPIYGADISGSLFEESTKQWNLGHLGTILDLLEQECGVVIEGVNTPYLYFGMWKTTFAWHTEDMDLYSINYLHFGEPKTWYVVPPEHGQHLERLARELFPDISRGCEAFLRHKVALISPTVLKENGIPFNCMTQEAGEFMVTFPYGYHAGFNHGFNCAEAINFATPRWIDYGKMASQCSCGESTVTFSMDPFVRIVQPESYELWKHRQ
A number is an active result; – = inactive; ? = inconclusive; · = no result shown; [ ] = another dose, or the depositor's remark. Unless noted, the call rests on the fitted dose curve; in most records, active means well fitted inhibition curve with a large enough effect (not every such curve was filed as active); inconclusive means small, poorly fitted or top-dose-only effect, or another doubt; inactive means no such curve, though single readings can be large or run the other way.

SMILES | PNC inhibitor | HPGD block | ALDH1A1 inh | KDM4E inh
CCN(C)c1ccc(/C=N\n2nnnc2N)cc1 | – | – | ? | ?
C=CCn1c(SCC(=O)NC2CCCc3ccccc32)nnc1-c1ccncc1 (stereo not given) | – | – | – | –
CN1CCC(n2[nH]c(-c3ccccc3)c(Cc3ccccc3)c2=O)CC1 | · | – | –[13.5 µM] | ·
Cc1ccc(C(=O)O)cc1S(=O)(=O)N1CCCC1 | – | – | – | –
Cc1nc(N2CCC3(CC2)OCCO3)c2nnn(Cc3ccccc3F)c2n1 | – | – | ? | –
CCCn1cc(NC(=O)c2cc3n(n2)C(C(F)(F)F)CC(c2ccccc2)N3)cn1 (stereo not given) | -87 | – | – | –
O=C(O)CNC(=O)[C@H]1NC(C(F)(F)F)(C(F)(F)F)OC1(C(F)(F)F)C(F)(F)F | · | – | –[13.5 µM] | ·
COC(=O)C(NC(C)=O)(Nc1ccc(Br)cn1)C(F)(F)F (stereo not given) | – | – | 7.1µM | –
CN(C)C(=O)c1ccc(-c2nc(Nc3ccccc3)c3ccccc3n2)cc1 | · | · | – | ·
O=C(c1ccc(CNS(=O)(=O)c2cccc(C(F)(F)F)c2)cc1)N1CCOCC1 | – | 14µM | ? | –
CC(C)Cc1ccc(C(C)NC(=O)c2ccc(=O)[nH]c2)cc1 (stereo not given) | · | · | – | –
O=C(NCc1ccccn1)C1COc2ccccc2O1 (stereo not given) | – | 14µM | – | –
CCCC(C)NC(=S)Nc1cc(C)cc(C)c1 (stereo not given) | · | · | – | –
O=C(O)c1ccc2c(c1)C(=O)N(Cc1ccc3c(c1)OCO3)C2=O | – | 4.5µM | – | –
CCCCOC(=O)c1cccnc1 | · | · | – | –
O=C(CCCSc1ccccc1)Nc1nc(-c2ccco2)c(-c2ccco2)s1 | – | ? | ? | ?
Cc1ccc(C2c3sc(=O)[nH]c3SC3C4CC(C5C(=O)N(C(C)C(=O)O)C(=O)C45)C23)cc1 (stereo not given) | -90 | – | ? | –
CC(C)(C)c1ccc(C(=O)NC(=S)NCC2CCCO2)cc1 (stereo not given) | – | · | ? | –
CC1CC(C)CN(C(=O)CNS(=O)(=O)c2ccc(Br)s2)C1 (stereo not given) | – | – | – | –
OC[C@@H]1CCC[C@H](n2cnc3c(=S)nc[nH]c32)O1 | · | – | –[13.5 µM] | ·
COC(=O)c1cc(=O)n(CCc2ccc(OC)cc2)c(=Nc2ccc(F)c(Cl)c2)s1 | – | – | – | –
O=C(CSc1ccccn1)Nc1ccc(NC(=O)CSc2ccccn2)cc1 | · | · | – | –
COc1ccc(NC(=O)CN(C)Cc2c(F)cccc2Cl)cc1S(=O)(=O)N1CCCCC1 | · | · | 28µM | –
COc1ccc(Oc2ncnc3c2ncn3Cc2ccccc2)cc1 | – | 8.9µM | – | –
CCC(C(=O)NC1CCCC1)N(C(=O)Cn1nnc(-c2ccc(C)o2)n1)C(C)(C)C (stereo not given) | – | · | ? | –
SMILES | PNC inhibitor | HPGD block | ALDH1A1 inh | KDM4E inh
CCOC(=O)N/N=C/c1ccc(N(CC)CC)cc1O | – | – | – | 28µM
c1ccc2c(CSc3nnc(-c4ccncc4)o3)cccc2c1 | – | 25µM | – | –
C#CCCCO/N=C1/C[C@@H](O)[C@@H](O)[C@@H]2[C@@H]3C(=O)N(CCC(=O)OCC)C(=O)[C@H]3CC[C@H]12 | · | · | –[13.5 µM] | ·
Cc1ccc(C)n1-c1c(C(=O)NN)cnn1-c1ccccc1 | · | · | 3.2µM | –
Cc1[nH]n(-c2ncc(-c3ccccc3)s2)c(=O)c1C(c1ccc(Cl)cc1)C(C#N)C#N (stereo not given) | – | 25µM | 28µM | –
CCc1ccc(-c2cn3nc(C)c(C)nc3n2)cc1 | ? | – | 2.8µM | 28µM
Cn1cc([N+](=O)[O-])c(C(=O)Nc2cc(Oc3cccnc3)cc([N+](=O)[O-])c2)n1 | ? | – | 13µM | –
COC(=O)CC#N | · | – | – | ·
CCn1c(=O)cc(OCC(=O)N(C)C2CCCCC2)c2ccccc21 | – | – | 20µM | –
COc1cccc(/C=N/NC(=O)C(=O)NCc2ccco2)c1O | – | – | – | 13µM
N#Cc1nc(-c2ccco2)oc1N1CCCC1 | – | ? | ? | ?
Cn1cccc1C(=O)N1CCC2(CC1)CN(C(=O)Nc1cccc(C#N)c1)C2 | · | – | 28µM | ·
COC(=O)c1c(NC(=O)c2ccco2)sc(C(=O)Nc2ccc(F)cc2)c1C | ? | ? | – | ?
COc1ccc(CC(NC(C)=O)C(=O)NC2CCN(c3ncccc3[N+](=O)[O-])CC2)cc1 (stereo not given) | · | · | 6.3µM | –
O=C(O)/C=C/C(=O)Nc1ccccc1SC(F)(F)F | ? | ? | 11µM | –
Cc1cc(Oc2cc(N)cc([N+](=O)[O-])c2)ccc1Cl | ? | – | – | –
COCCn1c(=O)c(-c2cn(C)c3ccccc23)nc2cnc(Oc3ccccc3)nc21 | · | – | ? | ·
Cc1cc(C)nc(NC(=O)/C=C/c2ccccc2Cl)n1 | – | – | – | –
Cc1ccc(S(=O)(=O)N/N=C/c2ccc(OS(=O)(=O)c3ccc(C)c([N+](=O)[O-])c3)cc2)cc1 | ? | – | 5µM | –
COc1ccccc1-n1c(SCC(=O)Nc2ccc(F)cc2)nc2c(c1=O)SCC2 | – | – | 11µM | –
CC(=O)Nc1nn(C)c2nc(C)cc(C)c12 | · | · | ? | –
COc1ccc(C(C)=O)cc1COC(=O)c1ccc(OCc2c(C)noc2C)cc1 | – | – | 7.9µM | –
Cc1cccc(-c2nnnn2-c2cccc(C)c2)c1 | · | · | 4.5µM | –
O=C(O)C1CC(=O)N(c2ccc(OCc3c(F)cccc3Cl)cc2)C1 (stereo not given) | -108 | 1.6µM | – | –
CN(C)c1ccc(NC(=O)CSc2nc(N)c(C(=O)Nc3ccc(N(C)C)cc3)s2)cc1 | – | – | 25µM | –
SMILES | PNC inhibitor | HPGD block | ALDH1A1 inh | KDM4E inh
C#CCOCCOCCOCCNc1nc(N2CCN(C(=O)[C@H](CCC(=O)O)n3cc(C(N)CO)nn3)CC2)nc(N2CCN(C(=O)[C@H](CCC(=O)O)n3cc(C(N)CO)nn3)CC2)n1 (stereo not given in full) | · | · | · | –
CCN(CC)C(=O)c1sc(NC(=O)C(Sc2ccccc2)c2ccccc2)c(C(=O)OC(C)C)c1C (stereo not given) | – | – | – | –
O=[N+]([O-])c1ccccc1N/N=C1\CC2CC=CC12 (stereo not given) | · | · | – | –
COc1cccc(Oc2nc(-c3ccncc3)nc3ccccc23)c1 | · | · | – | ?
Cc1nc(CSc2nc3[nH]ncc3c(=O)n2-c2ccccc2)cs1 | – | – | 13µM | –
COC(=O)C(C(C)=O)C(NC(=O)NCc1ccccc1)c1ccccc1 (stereo not given) | · | · | –[13.5 µM] | ·
COC(=O)c1c(-c2cc(OC)c(OC)c(OC)c2)c2ccnc(OCc3ncccn3)c2c(=O)n1Cc1ccnc(C)c1 | · | – | – | –
COc1ccc(/C=C(/NC(=O)c2ccccc2)C(=O)N/N=C/c2ccc3c(c2)OCO3)cc1OC | – | 31.6µM | – | ?
N#Cc1cc2c([nH]c1=S)CCCC2 | – | 14µM | 8.9µM | –
O=C1N(Cc2cccc(Cl)c2)C[C@@H]2C[C@@H](c3cccn3-c3cccnc3)N3CCC[C@@]123 | · | · | 7.08µM | –
O=C(c1ccco1)N1CCN(C(=O)c2sccc2-c2ccccc2)CC1 | -100 | – | 13µM | –
Cc1ccc(N2C(=O)CC(Sc3nc4ccccc4o3)C2=O)cc1Cl (stereo not given) | – | ? | 1.4µM | –
O=C(c1ccc(F)cc1)N1CCN(Cc2ccccc2Br)CC1 | -98.5 | – | ? | ?
COc1ccccc1OCCCCNCCO | – | – | – | –
COC(=O)[C@@]1(Cc2ccc(OC)cc2)[C@H]2c3cc(C(=O)N4CCCC4)n(Cc4ccc(O)c(OC)c4)c3C[C@H]2CN1C(=O)c1ccccc1 | · | – | – | –
